The source of these data is PubChem BioAssay (EPA / NIEHS).

Activity calls are given as the source filed them. Rule for the calls: active = hit-call score of the fitted dose curve at least 0.9, where 1 is the maximum; inactive = score below 0.9.

As usually defined, the AC50 is the concentration giving half of the maximal activity seen.

Read-out in the assay: Monokine induced gamma interferon (MIG), CXCL9 (gene 4283)
The assay can be described thus: BSK_3C_MIG: BioMAP Diversity Plus: 3C Assay for Monokine induced gamma interferon (MIG) Biomarker Activity (AID 2283021).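 For AC50: MIG protein level measured by immunoassay in the treated endothelial cultures.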 Conditions: primary human endothelial cells (HUVEC); actives raise or lower the signal. As for the experimental part:
BSK_3C is a cell-based, multiplexed-readout assay that uses umbilical vein endothelium, a human vascular primary cell, with measurements taken at 24 hours after chemical dosing in a 96-well plate.BSK_3C_MIG is an assay component measured in the BSK_3C assay. It measures MIG antibody related to regulation of gene expression using ELISA technology.Data from the assay component BSK_3C_MIG was analyzed into 1 assay endpoint. This assay endpoint, BSK_3C_MIG, was analyzed with bidirectional fitting relative to DMSO as the negative control and baseline of activity. Using a type of binding reporter, gain or loss-of-signal activity can be used to understand changes in the signaling as they relate to the gene CXCL9. Furthermore, this assay endpoint can be referred to as a primary readout, because this assay has produced multiple assay endpoints where this one serves a signaling function. To generalize the intended target to other relatable targets, this assay endpoint is annotated to the cytokine intended target family, where the subfamily is chemotactic factor.
The levels of cell surface (or secreted, indicated by the prefix "s") biomarker endpoints were measured by ELISA. Overt cytotoxicity to cells in confluent adherent cultures (all systems other than the BT system) was assessed by measuring total protein levels using sulforhodamine B (SRB) staining in parallel cultures at the time of biomarker measurements, indicated as SRB endpoints. For proliferation assays for adherent cell types, individual cell types are cultured at sub-confluence and relative cell numbers quantified by SRB staining at time points optimized for each system (48 h: 3C and CASM3C systems; 72 h: BT and HDF3CGF systems; 96 h: SAg system). SRB was performed by staining cells with 0.1% SRB after fixation with 10% TCA and reading wells at 560 nm.Viability and proliferation of PBMC (T cells) was quantified by Alamar Blue reduction for the SAg and BT systems. For PBMC viability (referred to as PBMC Cytotoxicity within the assay endpoint names), cells were plated (75,000/well in a 96-well plate) and then chemical samples added for 1 h before addition of activators, SEB and TSST-1 (20 ng/mL final concentration each). Cells were incubated for 90 h. Then, Alamar Blue (20 uL/well) (Invitrogen, Cat DAL1100) was added for 6 h, and the plates were read with a fluorescence microplate reader at 546/580 nm (excitation/emission). For PBMC proliferation, cells were plated and activated as above but incubated for only 16 h prior to addition of Alamar Blue. Plates were read after 6 h.
In the case of `CCCC(=O)OCCC(C)C`, the outcome was inactive.
As for `CCN(Cc1cccc(S(=O)(=O)O)c1)c1ccc(C(=C2C=CC(=[N+](CC)Cc3cccc(S(=O)(=O)O)c3)C=C2)c2ccccc2S(=O)(=O)[O-])cc1`, the outcome was inactive.
As to `Cc1cc2c(cc1C(F)(F)F)N(C(=O)Nc1ccc(Oc3cccnc3C)nc1)CC2`, the outcome was inactive.
Turning to `CCCCCCCCCCCCO`, the outcome was inactive.
Take `CC(C)(C)c1cc(/C=C2\SC(N)=NC2=O)cc(C(C)(C)C)c1O`: the AC50 is 37.1 µM (active).
Regarding `CC1(C)NC(=O)N(c2ccc([N+](=O)[O-])c(C(F)(F)F)c2)C1=O`, the result was inactive.
In the case of `O=C1CCC(C2CCCCC2)CC1`, the outcome was inactive.
As for `COc1cc(C(=O)NC2CCN(C)CC2)ccc1Nc1ncc2c(n1)N(C1CCCC1)CC(F)(F)C(=O)N2C`, the AC50 was 19.2 µM (active).
On to `O=C(O)c1ccccc1C(=O)OCc1ccccc1`, for which the result was inactive.
Turning to `CN1C(=O)CC[C@H]1c1cccnc1`, the result was inactive.
On to `CC/C(=C(/CC)c1ccc(O)cc1)c1ccc(O)cc1`, for which the AC50 is 35.8 µM (active).
`O=c1[nH]sc2ccccc12`: the AC50 is 28.9 µM (active).
With `CC(O)CC(C)(C)O` (stereo not given), the result was inactive.
On to `O=C1O[C@H]([C@@H](O)CO)C(O)=C1O`, for which the outcome was inactive.
As for `O=C(OCCCCCCOC(=O)c1ccccc1)c1ccccc1`, the result was inactive.
With `Cc1c2ccccc2c(C)c2c1ccc1ccccc12`, the result was inactive.
As to `CC[C@@H]1C[C@H](N(Cc2cc(C(F)(F)F)cc(C(F)(F)F)c2)C(C)=O)c2cc(C(F)(F)F)ccc2N1C(=O)OC(C)C`, the result was inactive.
As to `CC(=O)N1CCN(c2ccc(OC[C@H]3CO[C@](Cn4ccnc4)(c4ccc(Cl)cc4Cl)O3)cc2)CC1`, the AC50 was 34.5 µM (active).
Regarding `CN(C)C(=O)C1(N2CCCCC2)CCN(CC[C@@]2(c3ccc(Cl)c(Cl)c3)CN(C(=O)c3ccccc3)CCO2)CC1`, the AC50 is 34.7 µM (active).
As to `CCCCCCCCOC(=O)c1cc(O)c(O)c(O)c1`, the AC50 was 39.3 µM (active).
As to `CC1=CC(=O)/C(=C(/C)O)C(=O)O1`, the result was inactive.
On to `Cc1occc1C(=O)Nc1ccc(C(=O)N2CCC(F)(F)/C(=C\C(=O)N3CCC(N4CCCCC4)CC3)c3ccccc32)cc1`, for which the outcome was inactive.
For `NC(=O)c1nc(-c2cccc(-c3cc(F)ccc3OCC(F)(F)C(F)(F)F)c2)n[nH]1`, the AC50 was 41.4 µM (active).
As for `CCCCCCCC[Si](OCC)(OCC)OCC`, the result was inactive.
On to `CCO[Si](CCCNC(N)=O)(OCC)OCC`, for which the outcome was inactive.
Take `CN(C)c1ccc(C(=C2C=CC(=[N+](C)C)C=C2)c2ccc(N(C)C)cc2)cc1`: the AC50 is 9.93 µM (active).
In the case of `c1ccc2ccccc2c1`, the result was inactive.
As for `CC(C)(c1cc(Br)c(O)c(Br)c1)c1cc(Br)c(O)c(Br)c1`, the AC50 is 37.1 µM (active).
For `O=C(O)c1ccccc1-n1cc(C(=O)O)c(=O)c2cc(Nc3c(F)cc(F)cc3Cl)c(Cl)cc21`, the result was inactive.
On to `O=c1ccc2ccccc2o1`, for which the outcome was inactive.
In the case of `c1ccc2n[nH]nc2c1`, the outcome was inactive.
Regarding `Clc1ccccc1C(c1ccccc1)(c1ccccc1)n1ccnc1`, the AC50 was 34.5 µM (active).
As to `Cc1cc(F)ccc1-c1cc(N2CC[C@@H](O)[C@H]2CO)ncc1N(C)C(=O)C(C)(C)c1cc(C(F)(F)F)cc(C(F)(F)F)c1`, the AC50 was 12.9 µM (active).
As to `CCCCOC(=O)CC(CC(=O)OCCCC)(OC(C)=O)C(=O)OCCCC`, the result was inactive.
Regarding `OC12N=C(c3ccccc3)SC1Cc1cc(Cl)ccc12` (stereo not given), the outcome was inactive.
Same read-out and setting: for `CC(C)(O)c1ccc(CNC(=O)c2cccnc2Oc2ccc3nonc3c2)cc1` the value was “inactive”; for `Clc1cc(Cl)c2c(c1)N=C1CCCCCN1C2`, “inactive”; for `COCC(C)OCC(C)OCC(C)O` (stereo not given), “inactive”.
Take `CC(C)(C)c1csc(-c2cc3cc(OCc4ccccc4CC(=O)O)ccc3o2)n1`: the AC50 is 32 µM (active).
On to `CCCCCCCCCCCC[N+](C)(C)C`, for which the AC50 was 29.4 µM (active).
